This is a sample that favours compounds with a hit; in the whole collection about 0.93% have one here.
PKM2 act – PKM2 (human) enzyme activation. P14618. purified PKM2, Kinase-Glo ATP luminescence, activation; response scale: 0% is enzyme alone, no compound. Potency, µM (top dose mostly 57.5 µM), without a hit: at the highest dose activation, most hits filed as activators. hit rate 0.34% among 260,000; active = well fitted activation curve with a large enough effect; inconclusive = small, poorly fitted or top-dose-only effect; inactive = no such curve, though single readings can be large or run the other way; note: potency is the fitted concentration of half-maximal effect; nearly all actives have a fitted effect of over 55% in size
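Purified hPK-M2 (>95%) run at intermediate activity with 0.1 mM ADP and 0.5 mM PEP in 50 mM imidazole pH 7.2, KCl, MgCl2; 1 h room temperature. ATP formed read by Kinase-Glo luminescence; normalized to uninhibited and no-enzyme controls.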
Six1-Eya2 inh – inhibitors of human Six1/Eya2 interaction. hit rate 0.56% among 360,000. AlphaScreen GST-Six1/His-Eya2 binding, biochemical; stronger effect = lower value. AID 651725. activity change, % (concentration not given with the values)
Target sequence (O00167 whole entry, looked up): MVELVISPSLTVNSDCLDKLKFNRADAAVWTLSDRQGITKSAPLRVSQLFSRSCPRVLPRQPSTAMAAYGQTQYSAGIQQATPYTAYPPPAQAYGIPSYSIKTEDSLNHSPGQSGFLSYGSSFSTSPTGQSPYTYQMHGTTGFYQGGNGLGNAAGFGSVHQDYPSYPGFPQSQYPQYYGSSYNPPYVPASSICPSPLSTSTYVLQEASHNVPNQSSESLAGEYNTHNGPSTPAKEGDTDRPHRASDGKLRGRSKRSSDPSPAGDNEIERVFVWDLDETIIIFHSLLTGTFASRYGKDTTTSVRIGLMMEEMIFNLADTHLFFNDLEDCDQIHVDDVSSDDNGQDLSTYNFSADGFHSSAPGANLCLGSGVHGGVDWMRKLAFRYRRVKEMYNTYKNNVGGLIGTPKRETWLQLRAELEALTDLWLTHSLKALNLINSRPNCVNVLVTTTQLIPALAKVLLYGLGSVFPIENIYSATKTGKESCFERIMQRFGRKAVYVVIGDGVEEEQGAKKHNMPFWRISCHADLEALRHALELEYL
Target sequence (Q15475 whole entry, looked up): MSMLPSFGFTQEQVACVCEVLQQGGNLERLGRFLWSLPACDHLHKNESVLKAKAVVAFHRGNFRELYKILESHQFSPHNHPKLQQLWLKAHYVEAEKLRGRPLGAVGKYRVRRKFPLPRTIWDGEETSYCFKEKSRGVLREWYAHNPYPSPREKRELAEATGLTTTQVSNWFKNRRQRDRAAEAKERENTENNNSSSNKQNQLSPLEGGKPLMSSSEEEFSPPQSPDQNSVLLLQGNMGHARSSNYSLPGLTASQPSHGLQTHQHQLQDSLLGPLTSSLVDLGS
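Homogeneous AlphaScreen proximity assay pairing GST-Six1 with His-tagged Eya2 (added as 5X mix: 250 nM and 500 nM) in 50 mM Tris pH 8.0, 300 mM NaCl, 1 mM TCEP. Glutathione donor and nickel acceptor beads; 1 h, 37 °C, dark.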
MBNL1-CUG inh – MBNL1-poly(CUG) RNA binding inhibition | Q9NR56 | TR-FRET MBNL1-His/biotin-(CUG)12 binding, 665/545 ratio | Potency, µM (doses to about 57.5 µM), for inactives: at the highest dose activity change, negative = inhibition, hits mostly inhibitors | hit rate 0.036% among 280,000; active = well fitted inhibition curve with a large enough effect in the signal ratio, with a control signal flat, not every such curve was filed as active; inconclusive = small, poorly fitted or top-dose-only effect, or effect the other way, or a change in a side signal; inactive = no such curve, though single readings can be large or run the other way; the % refers to the signal ratio; note: potency is the fitted concentration of half-maximal effect
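His-tagged MBNL1 binding to biotinylated (CUG)12 RNA was measured by TR-FRET using terbium anti-His antibody (0.055 ng/ul final) and streptavidin-XL665 (5 nM final). Compounds were titrated 92 nM to 58 uM; 60 min at room temperature.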
CtBP-E1A inh – inhibitors of CtBP/E1A interaction; AlphaScreen GST-E1A/His-CtBP binding, 1536-well; stronger effect = lower value; AID 651724; activity change, % (concentration not given with the values); hit rate 0.49% among 340,000
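Protein mix (5X: 125 nM each GST-E1A, His-CtBP) was incubated with pinned compound 2 h at 37 deg C in dark, in 50 mM Tris pH 8.0 buffer with 300 mM NaCl. Glutathione donor and nickel acceptor beads followed; AlphaScreen signal read after 1 h.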
* = called active by the depositor; ? = inconclusive; . = not tested or not shown; [ ] = remark or other dose. Cut-off read from the data, not from the text of the source, unless noted: active = activity change below about -65%; inconclusive = mostly about -30% to -63%; inactive = weaker than that. % is set by controls: 0 for no effect and ±100 for the full control effect.

SMILES	PKM2 act	Six1-Eya2 inh	MBNL1-CUG inh	CtBP-E1A inh
COc1ccc(Br)cc1C(=O)CCC(=O)OCC(=O)Nc1cc(C(N)=O)cc(C(N)=O)c1	.	?	.	-70*
COc1ccc(NC(=O)CCC(=O)Nc2cc(OC)c(NC(=O)c3cccs3)cc2OC)cc1	0%	-79*	7%	-79*
Cc1nc2ccccn2c1C(=O)N/N=C/c1ccc(CNC(=O)C(=O)Nc2ccccc2)o1	11%	1	6%	-8
Cc1cc(=O)n2nc(-c3ccccc3)sc2n1	2%	-3	-6%	-1
CN(/N=C/c1ccncc1)C1=NS(=O)(=O)c2ccccc21	-1%	-88*	16%	-86*
CCCn1c(-c2ccc(F)cc2)nc2c(NCCCCN(CC)CC)nc(C)nc21	-3%	.	.	.
Cn1c(SCc2cccnc2)nc2c(c1=O)SCC2	28µM*	-12	10%	-9
O=C(O)COc1ccccc1/C=N/NC(=O)c1cc(-c2ccc(F)cc2)nc2ccccc12	.	-72*	?	?
COc1cc([N+](=O)[O-])cc(/C=N/NC(=O)c2cc(-c3ccccc3)nc3ccccc23)c1O	0%	?	-11%	-88*
CC(C)C#Cc1cnc2c(c1)C(=O)N([C@@H](C)CO)C[C@@H](C)[C@H](CN(C)Cc1cccc(F)c1)O2	.	-13	.	-7
O=C(O)CN(CC(=O)O)CC(=O)O	.	-73*	.	-96*
O=C(C(=O)N1CCN(C(=O)OCc2ccccc2)CC1)c1cccnc1	.	1	.	7
Cc1ccc(-c2nc(CN(Cc3c(C)nn(C)c3C)C(C)C)c(C)o2)o1	-6%	-90*	-12%	-6
CC1(C(=O)NCCC(F)(F)F)Cc2c(-c3ccccc3)ccnc2O1 (configuration not stated)	.	0	.	2
Cc1ncc(CO)c(/C=N/NC(=S)Nc2ccc(F)cc2)c1O	-9%	-90*	.	-86*
O=C(COc1ccc(-c2nnco2)cc1)N1CCN(S(=O)(=O)c2ccc3ccccc3c2)CC1	7.1µM*	5	13%	4
COc1cc(Br)cc(/C=N/N(CCO)C2=NS(=O)(=O)c3ccccc32)c1OC	.	-30	3%	?
O=C(Nc1cccc(C(F)(F)F)c1)c1ccc2nc(-c3ccco3)c(-c3ccco3)nc2c1	0%	-77*	?	?
Oc1ccc(/C=N/NC(=S)Nc2cccnc2)c(O)c1	1%	-90*	47%	-82*
C=CCN1c2ccccc2[C@]23C[C@@H](C(=O)OC)N(S(=O)(=O)c4ccc(C)cc4)C2=NC(C(=O)OC)=C(C(=O)OC)[C@H]13	-3%[11.5 µM]	.	.	.
CSc1ccccc1NC(=O)CN(C)C(=O)COc1cccc2cccnc12	.	-85*	.	-85*
Cc1nc(Sc2nnnn2C)c2c3c(sc2n1)CCC3	2%	0	86%	4
COC(=O)C(C(=O)OC)c1ccccc1NS(=O)(=O)c1c(C)cc(C)cc1C	.	0	.	6
CCN(CC(=O)NCc1ccc(F)cc1)C(=O)/C=C/c1cccs1	-6%	8	?	-4
COc1ccc(C(=O)N/C(=C\c2ccco2)C(=O)NCCCn2ccnc2)cc1	?	11	-2%	5
SMILES	PKM2 act	Six1-Eya2 inh	MBNL1-CUG inh	CtBP-E1A inh
O=C(Nc1nc(-c2ccccn2)cs1)c1ccc2c(c1)OCCO2	4%	-82*	-3%	?
COCCCNC(=S)N1CCN(S(=O)(=O)c2ccc(OC)cc2)CC1	0.89µM*	-14	2%	.
CCCS(=O)(=O)c1ncc(Cl)c(C(=O)Nc2ccc(S(=O)(=O)Nc3ncccn3)cc2)n1	.	-83*	?	-77*
O=[N+]([O-])c1ccc(Sc2cccc3cccnc23)c([N+](=O)[O-])c1	12%	-94*	?	-98*
O=C(Oc1ccc(C(=S)N2CCOCC2)cc1)c1cccc(Cl)c1	-6%	-80*	3%	0
C=CCn1nc([N+](=O)[O-])nc1Sc1cccc2cccnc12	10%	-94*	?	-95*
Cc1ccccc1S(=O)(=O)NC(=O)C1(C)CCN1C(=O)CC1CCCCC1 (configuration not stated)	.	7	.	-2
CCc1nc(Sc2nnnn2-c2ccccc2)c2c3c(sc2n1)CCCC3	10µM*	4	.	-11
CCCNC(=O)C1(C)CCCN(Cc2ccc(-c3ccccn3)cc2)C1 (configuration not stated)	.	6	.	0
C/C=C/C=C\C(=O)Nc1cccc(C2=NOC3(C2)C[C@H](C(N)=O)N(C(=O)/C=C/C)C3)c1 (some centres not stated)	?	-23	1%	-4
O=c1ccc(-c2ccc(S(=O)(=O)NCC3CCN(Cc4ccccc4F)CC3)s2)n[nH]1	.	-84*	?	-88*
CC(C)(C)NC(=O)CCN(/N=C/c1ccc([N+](=O)[O-])o1)C1=NS(=O)(=O)c2ccccc21	3%	-88*	.	-74*
Cc1nc(N)sc1-c1csc(Nc2cc(N(C)C)ccc2Cl)n1	.	-73*	.	?
COC(=O)c1cc(S(=O)(=O)N2CCOCC2)c(Cl)cc1N1CCOCC1	2%	-1	-1%	8
O=C(Nc1nccs1)c1nc[nH]c1C(=O)N1CCN(c2ccccc2)CC1	.	-78*	.	-71*
COc1cccc(N=Nc2c(N)[nH][nH]c2=O)c1	8%	-16	?	-15
CCOC(=O)c1cnc(Nc2nc3ccccc3o2)nc1CN1CCN(C)CC1	2%	-87*	1%	-85*
N#C/C(=C\c1ccc(OCc2ccccc2)cc1)C(N)=O	4%	-4	?	-16
CCc1ccc(-c2cc(C)no2)cc1S(=O)(=O)N1CCN(c2ccccc2OC)CC1	-1%[0.46 µM]	?	3%	-79*
COc1cccc(-c2ccc3c(c2)O[C@H](CN(C)C(=O)c2ccccc2F)[C@H](C)CN([C@H](C)CO)S3(=O)=O)c1	.	10	.	-6
NCCNCCNCCN	-3%	-84*	-14%	-93*
COC(=O)c1cc(C(=O)c2ccc(C(C)(C)C)cc2)c[nH]1	1%	0	-1%	5
Cc1nc2ccccn2c1-c1csc(Nc2cccc(C(=O)O)c2)n1	.	?	6%	-71*
COCc1cc(=O)[nH]c(Nc2nc3ccc(C)cc3o2)n1	-1%	-84*	2%	-87*
CC1(C(=O)Nc2ccc3c(c2)OCCO3)CSCC(=O)N1CCc1ccccc1F (configuration not stated)	.	-12	.	-3
